This is a sample that favours compounds with a hit; in the whole collection about 0.49% have one here.
Vif-A3G inh – qHTS for Inhibitors of Vif-A3G Interactions: qHTS; DNA dC->dU-editing enzyme APOBEC-3G (Homo sapiens), Q9HC16; 410,000 compounds, 0.076% hits; HeLa A3G-eYFP + Vif (tagged APOBEC3G with the HIV-1 protein that degrades it), YFP fluorescence, overnight; Potency, µM (doses to about 46.1 µM), for inactives: top-dose activity, negative = active, most hits filed as inhibitors; also: potency is read from the fitted curve at half-maximal effect; % is scaled to controls: 0 for no effect and ±100 for the full control effect; nearly all actives have a fitted effect of over 60% in size
Target sequence (Q9HC16 whole entry, looked up): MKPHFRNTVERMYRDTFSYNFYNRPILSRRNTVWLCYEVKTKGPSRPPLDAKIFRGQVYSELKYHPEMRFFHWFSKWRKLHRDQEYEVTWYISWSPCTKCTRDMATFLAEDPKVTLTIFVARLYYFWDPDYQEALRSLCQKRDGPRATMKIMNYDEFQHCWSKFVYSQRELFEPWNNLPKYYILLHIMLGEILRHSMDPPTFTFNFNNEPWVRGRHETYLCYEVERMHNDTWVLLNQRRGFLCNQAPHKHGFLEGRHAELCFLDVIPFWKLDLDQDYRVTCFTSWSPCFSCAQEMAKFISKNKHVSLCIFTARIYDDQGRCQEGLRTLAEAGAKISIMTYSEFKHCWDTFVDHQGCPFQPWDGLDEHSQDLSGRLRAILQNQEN
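Read-out is eYFP fluorescence (Ex 488/Em 500-530) from Vif-expressing HeLa A3G-eYFP cells; more signal means A3G escaped Vif-mediated degradation. Cells plated overnight, compound pinned in, incubated overnight at 37 deg C.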
Epigenetic reg – Quantitative High-Throughput Screen for Regulators of Epigenetic Control; 280,000 compounds, 0.2% hits; Potency, µM (titrated, usually from 53.9 µM), inactives show top-dose GFP activation, actives largely listed as activators; murine LDR cells, GFP reporter derepression, 30 h; AID 1865, 2009; also: potency is read from the fitted curve at half-maximal effect; % of control where 0% means no effect; nearly all actives have a fitted effect of over 60% in size
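Murine LDR cells carrying a silenced, genomically integrated CMV-driven GFP reporter were exposed to compound for 30 hours at 37 C. After PBS washes, GFP-positive cells (20–120 um objects) were counted by laser-scanning microplate cytometry.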
LDHA inh – qHTS assay for inhibitors of human lactate dehydrogenase; activity change, % (values are at about 110 or 230 µM); L-lactate dehydrogenase A chain (Homo sapiens), P00338; purified LDHA, NADH/diaphorase-resazurin fluorescence; stronger effect = lower value; 480,000 compounds, 0.15% hits; in the data active = activity change below about -30%; inconclusive = mostly about -25% to -30%;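 also: plate controls were DMSO wells for no effect and wells without enzyme for full effect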
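Enzyme activity of human lactate dehydrogenase 5 (2 nM; 0.06 mM NADH, 0.2 mM pyruvate, 5 min, RT) is measured via a resazurin/diaphorase fluorescence readout of residual NADH.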
Apoferritin bind – qHTS Assay for Identification of Novel General Anesthetics. Potency, µM (doses to about 77.5 µM), inactives show at the highest dose activity change, negative = displacement, most hits filed as inhibitors. apoferritin/1-aminoanthracene competitive binding, fluorescence. AID 485281, 2010. Ferritin light chain (Equus caballus), P02791. 350,000 compounds, 0.074% hits; also: potency is read from the fitted curve at half-maximal effect; % is scaled to controls: 0 for no effect and ±100 for the full control effect; nearly all actives have a fitted effect of over 20% in size
Target sequence (P02791 2-175 limits assumed): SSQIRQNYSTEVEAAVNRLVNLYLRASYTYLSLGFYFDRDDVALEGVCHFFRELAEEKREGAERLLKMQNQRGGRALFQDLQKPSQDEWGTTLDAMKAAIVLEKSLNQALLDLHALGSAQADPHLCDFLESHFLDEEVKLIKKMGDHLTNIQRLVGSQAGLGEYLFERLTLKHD
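Read-out: endpoint 1-AMA fluorescence, excitation 380 nm and emission 535 nm, after compounds sit 10 min at room temperature with 10 uM horse-spleen apoferritin in 50% saturated 1-AMA/PBS. Values come from four-parameter Hill fits.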
Vif-A3F inh – qHTS for Inhibitors of Vif-A3F Interactions: qHTS; HeLa A3F-eYFP + Vif (tagged APOBEC3F with the HIV-1 protein that degrades it), YFP fluorescence increase; Potency, µM (titrated, usually from 46.1 µM), inactives show at the highest dose activity, negative = active; 390,000 compounds, 0.2% hits; AID 602313, 2012; also: potency is read from the fitted curve at half-maximal effect; % of control where 0% means no effect; nearly all actives have a fitted effect of over 65% in size
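HeLa cells stably expressing Vif plus C-terminally eYFP-tagged A3F were seeded, incubated overnight at 37 deg C, dosed with compound, incubated overnight again at 37 deg C. Yellow fluorescence (Ex 488/Em 500-530) reported blocked Vif-mediated A3F-eYFP degradation.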
* marks the source's active call; other numbers are inactive results; i = inactive; ? = inconclusive; · = no result given; ! = a repeat was not active. Unless noted, calls follow the shape of the dose curve; as a rule, active = well fitted curve in the direction sought with a large enough effect; inconclusive = small, poorly fitted or top-dose-only effect, or another doubt; inactive = no such curve, though single readings can be large; an effect the other way counts as inactive or inconclusive.

SMILES | Vif-A3G inh | Epigenetic reg | LDHA inh | Apoferritin bind | Vif-A3F inh
Cc1cc(C)c(S(=O)(=O)c2ccccc2)c(OC(=O)c2c(F)cccc2F)n1 | 3.9% | -0.4% | -49.9* | -12.2% | 4.9%
O=c1oc2ccccc2cc1-c1nc2ccccc2o1 | -19.7% | 2.8% | 0.0 | i | -21.0%
Cc1ccnc2ccccc12 | 2.8% | · | 1.9 | · | ·
C[n+]1c(/C=C/c2ccc3c(c2)OCO3)ccc2ccccc21 | 1.4% | 0.0% | -32.6* | -9.6% | -16.0%
CCN(CC)c1ccc(/C=c2\sc3nnc(-c4ccccc4Cl)n3c2=O)cc1 | 1.7% | 3.6% | -3.9 | -13.8% | 2.2%
CCOc1ccc(-c2nc(CSc3nnc(N)s3)cs2)cc1 | 1.4% | -2.3% | -3.1 | -14.0% | 2.1%
CCCCN(C)Cc1c(C)[nH]c2ccc(Br)cc2c1=O | · | · | 4.5 | · | ·
CCN(CC)c1ccc(/C=c2/sc3nnc(-c4ccccc4C)n3c2=O)cc1 | -3.4% | 7.0% | -2.8 | -1.9% | 1.26µM*
CC(=O)N1C(=O)C2(C(C#N)=C(N)Oc3c2c(C)nn3-c2ccccc2)c2ccccc21 (configuration not stated) | -7.0% | -3.2% | 20.3 | ? | 1.3%
COCCN1C(=O)/C(=C/c2ccc(N3CCCC3)cc2C)SC1=S | ? | 2.82µM* | -0.9 | -9.9% | ?
COc1cc(-c2cc(O)c(-c3ccc4ccccc4n3)c(=O)[nH]2)cc(OC)c1OC | 10µM* | · | 12.5 | · | 11.2µM*
CCOC(=O)C1(Cc2cccc(F)c2)CCN(CC(O)CO)CC1 (configuration not stated) | -2.0% | -1.1% | -4.4 | -1.4% | -27.5%
O=C1NCCN1C(=O)C12CC3CC(CC(C3)C1)C2 | 3.3% | -0.9% | -4.5 | 14.1µM* | 3.4%
Oc1[nH]c2ccccc2c1N=Nc1ccccc1Cl | -15.2% | · | -5.3 | · | 22.4µM*
COCC(C)N1CCC(Oc2ccc(C(=O)N3CCCC3)cc2)CC1 (configuration not stated) | -3.9% | · | -8.1 | -1.5% | -0.1%
O=c1[nH]c2ccccc2n2c(=S)[nH]nc12 | 5.2% | 0.0% | 5.3 | 4.2% | 22.4µM*
O=c1[nH]c(=S)[nH]cc1S(=O)(=O)c1cccc(Cl)c1 | 2.4% | · | -1.8 | 7.2% | -0.1%
Cn1cccc1/C=C1\SC(=O)N(c2ccc(O)cc2)C1=O | ? | ? | 1.0 | 50.9% | 25.1µM*
O=C1CCCC2=C1C(c1ccc(F)cc1F)Nc1nonc1N2 (configuration not stated) | · | · | -33.2* | · | ·
Cc1cc(C)c2c(N)c(C(=O)N3CCCCCC3)sc2n1 | -1.4% | 0.0% | -4.3 | -22.6% | -0.3%
CC1(C(=O)Nc2ccc(Cl)cc2)Cc2c(-c3ccc4c(c3)OCO4)ccnc2O1 (configuration not stated) | ? | · | -2.4 | · | ·
Cc1cccc(NC(=O)COc2ncnc3ccc(Br)cc23)c1C | · | · | -30.8* | · | ·
O=C(O)c1ccccc1-c1ccc(/C=C2\SC(=O)N(c3ccccc3)C2=O)o1 | -3.6% | · | 3.8 | -7.4% | -4.9%
O=C(c1ccccc1)C1C(=O)c2ccccc2C1=O | ? | ? | 4.9 | -16.2% | 35.5µM*
CC(C)c1cccc(-c2ccc3c(c2)S(=O)(=O)c2cccc(C(=O)NCc4ccccc4)c2C3=O)c1 | 1.9% | · | -18.5 | · | 10µM*
SMILES | Vif-A3G inh | Epigenetic reg | LDHA inh | Apoferritin bind | Vif-A3F inh
Cc1cc(NC(=O)N2CC=C(c3c[nH]c4ccccc34)CC2)ccc1Br | ? | ? | -1.3 | -7.3% | 22.4µM*
COc1cccc2[nH]c3c(N4CCC(C(N)=O)CC4)ncnc3c12 | -0.4% | -8.6% | -0.2 | -2.7% | -0.2%
N#CCC(=O)N/N=C/c1ccc(N2N=C(c3ccccc3)CC2c2ccccc2)cc1 (configuration not stated) | ? | · | -8.6 | 142.0% | 6.31µM*
Cc1c(C(=O)Nc2cccnc2)oc2ccc(Br)cc12 | ? | · | -6.1 | -2.9% | -19.5%
COc1cccc(/C(O)=C/c2nc3ccc(C(=O)NCCc4ccc(Cl)cc4)cc3[nH]c2=O)c1 | ? | 7.94µM* | -5.4 | -5.4% | 5.01µM*
CCOC(=O)/C(C#N)=C/c1cc(C)n(-c2ccccc2)c1C | 3.7% | -3.0% | -10.9 | ? | -4.6%
COc1cccc(-c2nc(CS(=O)(=O)CC(=O)NCc3cccnc3)c(C)o2)c1 | · | · | -33.9* | · | ·
Cc1cc([N+](=O)[O-])ccc1NCc1ccccc1 | -3.7% | 0.2% | 2.6 | 11.2µM* | -1.9%
Cc1ccc(N2CC(C(=O)OCC(=O)Nc3ccc(F)cc3F)CC2=O)cc1 (configuration not stated) | 4.8% | · | -8.1 | · | 3.6%
CC[n+]1ccc(/C=C2\Sc3ccccc3N2CCCS(=O)(=O)[O-])c2ccccc21 | ? | 2.1% | -1.7 | -4.9% | 3.55µM*
CC(C(=O)Nc1ccc2c(c1)OCO2)N(C)CC(=O)Nc1ccccc1Cl (configuration not stated) | 1.2% | · | -3.2 | · | -3.3%
CCOC(=O)/C(C#N)=N\Nc1cc(Cl)ccc1OC | -4.8% | ? | 0.5 | -13.3% | 10µM*
CC(=O)N1CCc2nc3sc(C(=O)Nc4ccccc4F)c(N)c3c(C(F)(F)F)c2C1 | · | · | 0.5 | · | ·
COc1ccc(C(=O)COC(=O)CCC(=O)c2ccc3c(c2)OCCO3)cc1 | · | · | 12.1 | · | ·
Cc1[nH]c2ccc(C(=O)Nc3ccc(F)cc3)cc2c1C | -1.5% | 3.0% | 1.7 | -8.6% | -3.6%
O=C(/C=C/c1ccccc1)Nc1ccc2c(c1)C(=O)NC2=O | -9.7% | 9.0% | -0.6 | 2.4% | -1.0%
Cc1ccccc1NCc1ccc([N+](=O)[O-])s1 | -26.8% | · | -5.3 | 8.91µM* | 0.4%
COc1ccc2nc3ccccc3nc2c1NC(=O)c1ccc(Br)cc1 | ? | 4.5% | 6.5 | 6.8% | 6.31µM*
C[n+]1c(/C=C/c2ccc(O)cc2)ccc2ccccc21 | 0.6% | · | -1.4 | -4.6% | 8.5%
Cc1ccc(C(=O)NNC(=O)c2ccc(S(=O)(=O)N3CCCCC3)cc2)cc1 | -2.9% | · | -31.9* | · | ?
CCOC(=O)c1ccc(Oc2coc3cc(OCc4ccccc4C)ccc3c2=O)cc1 | · | · | 1.8 | · | ·
Oc1[nH]c2ccccc2c1N=Nc1c(F)c(F)c(Cl)c(F)c1F | -2.7% | · | -2.8 | -5.4% | -15.4%
CC(=O)N1CCc2nc3sc(C(=O)c4ccc(F)cc4)c(N)c3c(C(F)(F)F)c2C1 | ? | ? | -3.5 | -18.8% | 12.6µM*
N#Cc1nc(C2CC2)oc1N1CCN(Cc2ccc(Cl)cc2Cl)CC1 | · | · | -4.6 | · | ·
COCC(=O)N1CCN(c2oc(-c3cccc(C)c3)nc2S(=O)(=O)c2ccc(F)cc2)CC1 | · | · | 1.6 | · | ·

Compound activity as filed in PubChem.
